Test results taken from PubChem BioAssay (EPA / NIEHS).
“And” between values parts separate entries of the source, which are not always exact repeats. Equal values may be shown once. Records with an inconclusive call do not appear. More than one record can exist for a structure, and the calls need not agree. The source made the active and inactive calls. Rule for the calls, unless noted: active = hit-call score of the fitted dose curve at least 0.9, where 1 is the maximum; inactive = score below 0.9.

What was measured:
[1] = BSK_3C_SRB: Viability Assessment in the BioMAP Diversity Plus: 3C Assay (AID 2283023); details: primary human endothelial cells (HUVEC);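 note: fitted both ways against DMSO so a hit may be signal rise or drop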
How it was run: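 Primary human umbilical vein endothelial cells in the 3C system were read 24 h after compound dosing. Total protein was stained with 0.1% sulforhodamine B after 10% TCA fixation and read at 560 nm, with bidirectional fitting against DMSO as baseline.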

[2] = read-out: Matrix Metallopeptidase 1 (MMP1), MMP1 (gene 4312); assay: BSK_BE3C_MMP1: BioMAP Diversity Plus: BE3C Assay for Matrix Metallopeptidase 1 (MMP1) Biomarker Activity (AID 2283024); details: primary human bronchial epithelial cells; actives raise or lower the signal
How it was run: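 Human primary bronchial epithelial cells (BE3C system) dosed for 24 h; MMP-1 quantified by ELISA. Bidirectional fit against DMSO; cytotoxicity tracked in parallel cultures by SRB total-protein staining.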

[3] = BSK_3C_Vis: BioMAP Diversity Plus: 3C Assay for Morphology Visualization (AID 2283025); details: primary human endothelial cells (HUVEC);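 note: fitted both ways so gain or loss versus DMSO counts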;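 for AC50: light microscopy image of cell morphology used as background control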
How it was run: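 Human umbilical vein endothelial cell morphology was inspected by light microscopy 24 h after chemical dosing; scored bidirectionally relative to DMSO.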

[4] = BSK_4H_SRB: Viability Assessment in the BioMAP Diversity Plus: 4H Assay (AID 2283027); details: primary human endothelial cells (HUVEC);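 for AC50: curves fitted both ways versus DMSO so AC50 may be loss or gain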
How it was run: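 Absorbance at 560 nm of SRB-stained total protein served as the viability read-out in confluent primary human umbilical vein endothelium 24 h after chemical treatment. Curves were fitted bidirectionally against DMSO as negative control.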

[5] = read-out: Thrombomodulin, THBD (gene 7056); assay: BSK_3C_Thrombomodulin: BioMAP Diversity Plus: 3C Assay for Thrombomodulin Biomarker Activity (AID 2283029); details: primary human endothelial cells (HUVEC); actives raise or lower the signal
How it was run: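 Human umbilical vein endothelial cells were exposed to chemicals for 24 h; cell-surface thrombomodulin quantified by ELISA, with bidirectional fitting against DMSO baseline.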

[6] = read-out: Urokinase-type plasminogen activator receptor (uPAR), PLAUR (gene 5329); assay: BSK_4H_uPAR: BioMAP Diversity Plus: 4H Assay for Urokinase-type plasminogen activator receptor (uPAR) Biomarker Activity (AID 2283030); details: primary human endothelial cells (HUVEC); actives raise or lower the signal
How it was run: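 Primary human umbilical vein endothelial cells were exposed to chemical for 24 h before cell-surface uPAR was quantified by ELISA. Activity was fitted bidirectionally against the DMSO negative control baseline.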

[7] = read-out: Vascular endothelial growth factor receptor 2 (Homo sapiens) (UniProt P35968); assay: BSK_4H_VEGFRII: BioMAP Diversity Plus: 4H Assay for Vascular endothelial growth factor receptor 2 (VEGFR2) Biomarker Activity (AID 2283031); details: primary human endothelial cells (HUVEC); actives raise or lower the signal;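 for AC50: cell-surface VEGFR2 protein level quantified by ELISA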
How it was run: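 Primary human umbilical vein endothelial cells in the BioMAP 4H system were dosed with test chemical, and 24 h later VEGFRII was measured by ELISA. Activity was fitted bidirectionally against DMSO as negative control and baseline.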

[8] = read-out: Human Leukocyte Antigen - DR isotype (HLADR), HLA-DRA (gene 3122); assay: BSK_BE3C_HLADR: BioMAP Diversity Plus: BE3C Assay for Human Leukocyte Antigen - DR isotype (HLADR) Biomarker Activity (AID 2283032); details: primary human bronchial epithelial cells; actives raise or lower the signal
How it was run: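 Human primary bronchial epithelial cells (BE3C system) exposed to compound for 24 hours; cell-surface HLA-DR measured by ELISA, fitted bidirectionally relative to DMSO. Total protein by SRB in parallel cultures tracked cytotoxicity.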

[9] = read-out: Vascular cell adhesion molecule 1 (VCAM1), VCAM1 (gene 7412); assay: BSK_4H_VCAM1: BioMAP Diversity Plus: 4H Assay for Vascular cell adhesion molecule 1 (VCAM1) Biomarker Activity (AID 2283033); details: primary human endothelial cells (HUVEC); actives raise or lower the signal
How it was run: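 Primary human umbilical vein endothelial cells, 4H stimulation system, treated for 24 h; cell-surface VCAM-1 quantified by ELISA. Bidirectional fitting against DMSO; cytotoxicity tracked by SRB total-protein staining in parallel cultures.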

[10] = read-out: Interferon-gamma inducible Protein 10 (IP10), CXCL10 (gene 3627); assay: BSK_BE3C_IP10: BioMAP Diversity Plus: BE3C Assay for Interferon-gamma inducible Protein 10 (IP10) Biomarker Activity (AID 2283034); details: primary human bronchial epithelial cells; actives raise or lower the signal
How it was run: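 Primary human bronchial epithelial cells, with IP-10 measured by ELISA 24 hours after chemical dosing. Bidirectional fit against DMSO; cytotoxicity checked by SRB total protein staining in parallel cultures.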

[11] = read-out: Monokine induced gamma interferon (MIG), CXCL9 (gene 4283); assay: BSK_BE3C_MIG: BioMAP Diversity Plus: BE3C Assay for Monokine induced gamma interferon (MIG) Biomarker Activity (AID 2283035); details: primary human bronchial epithelial cells; actives raise or lower the signal;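 for outcome: MIG protein measured by ELISA in BE3C cultures after 24 h of dosing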
How it was run: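 MIG level was determined by ELISA after 24 h chemical treatment of primary human bronchial epithelial cells. Values were fitted bidirectionally with DMSO as the negative control and activity baseline.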

[12] = read-out: Transforming growth factor beta 1 (TGFb1), TGFB1 (gene 7040); assay: BSK_BE3C_TGFb1: BioMAP Diversity Plus: BE3C Assay for Transforming growth factor beta 1 (TGFb1) Biomarker Activity (AID 2283036); details: primary human bronchial epithelial cells; actives raise or lower the signal
How it was run: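 Primary human bronchial epithelial cells dosed with chemical; TGF-b1 measured by ELISA 24 h after dosing. Bidirectional curve fitting against DMSO negative control; SRB total-protein staining in parallel cultures gauged cytotoxicity.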

[13] = read-out: Plasminogen activator inhibitor-1 (PAI1), SERPINE1 (gene 5054); assay: BSK_BE3C_PAI1: BioMAP Diversity Plus: BE3C Assay for Plasminogen activator inhibitor-1 (PAI1) Biomarker Activity (AID 2283037); details: primary human bronchial epithelial cells; actives raise or lower the signal
How it was run: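 Primary human bronchial epithelial cells (BE3C system) exposed 24 h; PAI-1 quantified by ELISA. Parallel sulforhodamine B staining of total protein flags cytotoxicity. Bidirectional fit versus DMSO.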

[14] = read-out: urokinase plasminogen activator (uPA), PLAU (gene 5328); assay: BSK_BE3C_uPA: BioMAP Diversity Plus: BE3C Assay for urokinase plasminogen activator (uPA) Biomarker Activity (AID 2283038); details: primary human bronchial epithelial cells; actives raise or lower the signal;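 for outcome: uPA protein level quantified by ELISA in cell cultures; uPA read one day after compound addition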
How it was run: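 Human primary bronchial epithelial cells were exposed to chemical for 24 h, then uPA levels were measured by ELISA. Responses were fitted bidirectionally against DMSO as negative control and baseline. Parallel SRB staining of total protein gauged overt cytotoxicity.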

[15] = read-out: Urokinase-type plasminogen activator receptor (uPAR), PLAUR (gene 5329); assay: BSK_BE3C_uPAR: BioMAP Diversity Plus: BE3C Assay for Urokinase-type plasminogen activator receptor (uPAR) Biomarker Activity (AID 2283039); details: primary human bronchial epithelial cells; actives raise or lower the signal;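 for outcome: cells exposed to compound for one day before measurement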
How it was run: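 Primary human bronchial epithelial cells dosed for 24 h; uPAR quantified by ELISA with bidirectional fitting against DMSO. Overt cytotoxicity assessed in parallel cultures by SRB total-protein staining (0.1% SRB, 560 nm).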

[16] = read-out: Interleukin-6 (IL6), IL6 (gene 3569); assay: BSK_CASM3C_IL6: BioMAP Diversity Plus: CASM3C Assay for Interleukin-6 (IL6) Biomarker Activity for (AID 2283040); details: primary human coronary artery smooth muscle cells; actives raise or lower the signal
[17] = read-out: Tissue plasminogen activator (tPA), PLAT (gene 5327); assay: BSK_BE3C_tPA: BioMAP Diversity Plus: BE3C Assay for Tissue plasminogen activator (tPA) Biomarker Activity (AID 2283041); details: primary human bronchial epithelial cells; actives raise or lower the signal;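 note: tPA level quantified by ELISA one day after compound addition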
How it was run: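 Primary human bronchial epithelial cells in the BE3C system, exposed to compound for 24 h. tPA was quantified by ELISA; DMSO served as baseline, with gain or loss of signal fitted. Cytotoxicity checked in parallel cultures by SRB total-protein staining.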

[18] = read-out: Interleukin-8 (IL8), CXCL8 (gene 3576); assay: BSK_CASM3C_IL8: BioMAP Diversity Plus: CASM3C Assay for Interleukin-8 (IL8) Biomarker Activity (AID 2283042); details: primary human coronary artery smooth muscle cells; actives raise or lower the signal;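 note: IL-8 protein level quantified by ELISA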
[19] = read-out: Human Leukocyte Antigen - DR isotype (HLADR), HLA-DRA (gene 3122); assay: BSK_CASM3C_HLADR: BioMAP Diversity Plus: CASM3C Assay for Human Leukocyte Antigen - DR isotype (HLADR) Biomarker Activity (AID 2283043); details: primary human coronary artery smooth muscle cells; actives raise or lower the signal;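 note: cell-surface HLA-DR protein level quantified by ELISA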
[20] = molecular target: human Vitamin D Receptor (VDR), VDR (gene 7421) (UniProt P11473); assay: ATG_VDR_TRANS: Attagene TRANS-FACTORIAL HepG2 Assay for human Vitamin D Receptor (VDR) (AID 2283022; active = hit-call score of the fitted dose curve at least 0.9, where 1 is the maximum)
Sequence of human Vitamin D Receptor (VDR), VDR (gene 7421) (P11473 whole entry, looked up, the tested form may be a part): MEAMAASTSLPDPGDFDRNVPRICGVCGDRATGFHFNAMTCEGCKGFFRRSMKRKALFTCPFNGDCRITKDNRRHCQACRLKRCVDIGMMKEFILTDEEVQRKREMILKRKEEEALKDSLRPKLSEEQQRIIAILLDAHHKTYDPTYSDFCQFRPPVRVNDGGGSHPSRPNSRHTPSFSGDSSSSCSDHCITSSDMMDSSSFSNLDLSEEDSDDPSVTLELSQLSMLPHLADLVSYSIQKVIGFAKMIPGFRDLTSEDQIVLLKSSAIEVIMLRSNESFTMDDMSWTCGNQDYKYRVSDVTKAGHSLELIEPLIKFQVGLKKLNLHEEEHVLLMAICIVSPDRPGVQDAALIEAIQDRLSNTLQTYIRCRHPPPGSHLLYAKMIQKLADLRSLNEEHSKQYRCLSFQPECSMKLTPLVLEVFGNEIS
How it was run: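 HepG2 cells were transiently transfected with multiple GAL4-UAS reporter units, so signal reflects exogenous chimeric receptor-Gal4 activity. After 24 h compound exposure, reporter mRNA was measured by RT-PCR, fluorescent labelling and capillary electrophoresis, fitted for gain of signal versus DMSO.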

## CCCCC/C=C\C/C=C\CCCCCCCC(=O)OC
[1]
  outcome: inactive
[2]
  outcome: inactive
[3]
  AC50: 37.5 µM (active)
[4]
  AC50: 20 µM (active)
[5]
  outcome: inactive
[6]
  outcome: inactive
[7]
  outcome: inactive
[8]
  AC50: 18.8 µM (active)
[9]
  AC50: 36.2 µM (active)
[10]
  AC50: 24.9 µM (active)
[11]
  AC50: 38.5 µM (active)
[12]
  outcome: inactive
[13]
  outcome: inactive
[14]
  outcome: inactive
[15]
  outcome: inactive
[16]
  AC50: 20 µM (active)
[17]
  outcome: inactive
[18]
  outcome: inactive
[19]
  AC50: 20 µM (active)

## COCc1c(C(C)C)nc(C(C)C)c(/C=C/[C@@H](O)C[C@@H](O)CC(=O)O)c1-c1ccc(F)cc1
[20]
  outcome: inactive
[1]
  AC50: 43.4 nM (active)
[2]
  outcome: inactive
[3]
  AC50: 0.00941 µM (active)
[4]
  AC50: 0.0192 µM (active)
[5]
  outcome: inactive
[6]
  AC50: 0.456 µM (active)
[7]
  outcome: inactive
[8]
  outcome: inactive
[9]
  outcome: inactive
[10]
  outcome: inactive
[11]
  outcome: inactive
[12]
  outcome: inactive
[13]
  outcome: inactive
[14]
  outcome: inactive
[15]
  outcome: inactive
[16]
  outcome: inactive
[17]
  outcome: inactive
[18]
  AC50: 0.0375 µM (active)
[19]
  outcome: inactive

## C=CC=CC=CCCCCC
[1]
  outcome: inactive
[2]
  outcome: inactive
[3]
  outcome: inactive
[4]
  outcome: inactive
[5]
  outcome: inactive
[6]
  outcome: inactive
[7]
  outcome: inactive
[8]
  AC50: 5 µM (active)
[9]
  outcome: inactive
[10]
  AC50: 5 µM (active)
[11]
  outcome: inactive
[12]
  outcome: inactive
[13]
  outcome: inactive
[14]
  outcome: inactive
[15]
  outcome: inactive
[16]
  outcome: inactive
[17]
  outcome: inactive
[18]
  outcome: inactive
[19]
  AC50: 5 µM (active)

## CCOc1nc(F)cc2nc(S(=O)(=O)Nc3c(Cl)cccc3C(=O)OC)nn12
[1]
  outcome: inactive
[2]
  outcome: inactive
[3]
  outcome: inactive
[4]
  outcome: inactive
[5]
  outcome: inactive
[6]
  outcome: inactive
[7]
  outcome: inactive
[8]
  outcome: inactive
[9]
  outcome: inactive
[10]
  outcome: inactive
[11]
  outcome: inactive
[12]
  outcome: inactive
[13]
  outcome: inactive
[14]
  outcome: inactive
[15]
  outcome: inactive
[16]
  outcome: inactive
[17]
  outcome: inactive
[18]
  outcome: inactive
[19]
  outcome: inactive

## Nc1ccc(N)c(Cl)c1
[20]
  outcome: inactive
[1]
  AC50: 28.6 µM (active) and 30.6 µM (active)
[2]
  AC50: 150 nM (active) and 1.5 µM (active)
[4]
  AC50: 27.4 µM (active) and 30.5 µM (active)
[5]
  outcome: inactive
[6]
  outcome: inactive
[7]
  AC50: 10.2 µM (active)
  outcome: inactive
[8]
  outcome: inactive
[9]
  AC50: 20 µM (active) and 19.6 µM (active)
[10]
  outcome: inactive
[11]
  outcome: inactive
[13]
  AC50: 3.32 µM (active) and 2.4 µM (active)
[14]
  outcome: inactive
[15]
  AC50: 11.1 µM (active) and 4.19 µM (active)
[16]
  outcome: inactive
[17]
  outcome: inactive
[18]
  outcome: inactive
[19]
  outcome: inactive

## CCCCNc1ccc(NCCCC)c2c1C(=O)c1ccccc1C2=O
[1]
  outcome: inactive
[2]
  AC50: 6.81 µM (active)
[3]
  outcome: inactive
[4]
  outcome: inactive
[5]
  outcome: inactive
[6]
  outcome: inactive
[7]
  outcome: inactive
[8]
  AC50: 5 µM (active)
[9]
  outcome: inactive
[10]
  AC50: 4.33 µM (active)
[11]
  outcome: inactive
[12]
  AC50: 5 µM (active)
[13]
  outcome: inactive
[14]
  AC50: 5 µM (active)
[15]
  AC50: 6.83 µM (active)
[16]
  outcome: inactive
[17]
  outcome: inactive
[18]
  outcome: inactive
[19]
  outcome: inactive
